DT40 TDP1 no CPT: qHTS for Inhibitors of human tyrosyl-DNA phosphodiesterase 1 (TDP1): qHTS in cells in absence of CPT | DT40 Tdp1-/- hTDP1 cells, no CPT, ATP luminescence, 48 h | Potency, µM (doses to about 46.2 µM), for inactives: at the highest dose activity change, negative = growth inhibition, most hits filed as inhibitors | hit rate 15% among 420,000 | AID 686978, 2013; further: potency means the concentration at half of the fitted maximal effect; nearly all actives have a fitted effect of over 55% in size
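No-CPT arm: Tdp1-/-;hTDP1 DT40 cells (400/well) plus compounds, incubated ≥48 hr at 37 °C. Readout CellTiter-Glo luminescence.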
IL-1B inflam inh: inhibitors of inflammasome signaling (IL-1 beta secretion) | hit rate 4.7% among 360,000 | THP-1 LPS/ATP IL-1B secretion, AlphaLISA, 16 h; hits give low values | AID 743279 | activity change, % at 57.5 µM; in the data active means activity change below about -50%; inconclusive means mostly about -30% to -49%
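Secreted IL-1B measured by AlphaLISA bead assay after 16 h compound exposure of THP-1 cells; compounds (final up to 57.5 uM) added 1 h before LPS (250 ng/mL) and ATP (1.25 mM) stimulation; lower signal means less secretion.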
HT1080NT lethal: kills 2HG-producing HT-1080-NT fibrosarcoma cells; AID 686970; hit rate 1.6% among 360,000; Potency, µM (top dose mostly 46.1 µM), for the others: at the highest dose activity, negative = less viability, hits mostly cytotoxic; HT-1080-NT fibrosarcoma viability, CellTiter-Glo ATP luminescence, 48 h;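 further: NT is the 2HG producing partner of a matched IDH1 knockdown line; potency means the concentration at half of the fitted maximal effect; 0% = DMSO-treated cells and -100% = media-only wells without cells; nearly all actives have a fitted effect of over 55% in size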
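HT-1080-NT fibrosarcoma cells (2HG-overproducing), 750 cells/well in RPMI with 5% FBS, dosed after 2 h and incubated 48 h at 37C. CellTiter-Glo luminescence normalized to DMSO and no-cell wells; concentration-response curves fitted and classed.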
ELG1 repair inh: blocks ELG1-dependent DNA repair in HEK293T cells; Potency, µM (highest dose often 46.1 µM), for inactives: at the top dose activity change, negative = inhibition, most hits filed as inhibitors; HEK293T ELG1-luciferase reporter, luminescence, 16 h; DNA damage induced by 5-fluorouridine; hit rate 2.3% among 330,000; further: potency means the concentration at half of the fitted maximal effect; nearly all actives have a fitted effect of over 55% in size
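Overnight (16 hr) co-exposure of 2,000 cells/well to 5-fluorouridine and compound at 37 °C preceded detection. Luciferase was quantified via ONE-Glo luminescence; loss of signal denotes inhibition.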
TDP1 cell CPT: growth inhibition of DT40 Tdp1-/-;hTDP1 cells with camptothecin (screen for TDP1 inhibitors). chicken DT40 Tdp1-/-;hTDP1 cells + 20 nM CPT, ATP luminescence, 48 h. Potency, µM (top dose mostly 46.2 µM), for inactives: at the top dose activity change, negative = growth inhibition, actives largely listed as inhibitors. hit rate 12% among 420,000. AID 686979; further: potency means the concentration at half of the fitted maximal effect; nearly all actives have a fitted effect of over 55% in size
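Chicken DT40 Tdp1-/- cells complemented with human TDP1, 400 cells/well, exposed to compounds plus 20 nM camptothecin for at least 48 h at 37 C; viability read as ATP content by CellTiter-Glo luminescence.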
HT1080 IDH1KD tx: kills HT-1080 cells with IDH1 knockdown; Potency, µM (top dose mostly 46.1 µM), inactives show at the highest dose activity, negative = toxicity, most hits filed as cytotoxic; hit rate 2% among 360,000; HT-1080 IDH1 knockdown viability, ATP luminescence, 48 h;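 further: potency means the concentration at half of the fitted maximal effect; 0% = DMSO wells and -100% = cell-free medium wells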
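IDH1KD HT-1080 cells, 750/well, RPMI + 5% FBS; compound pinned after 2 h settling; 48 h, 37 °C; CellTiter-Glo luminescence; % activity normalised to DMSO and no-cell wells; curves fitted, classed by r2 and efficacy.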
The depositor's hits bear a star; [ ] = another dose, or the depositor's remark. Only some compounds are listed: those with a hit (about 19% of all), similar ones and a draw of the others. Unless noted, the call rests on the fitted dose curve; in most records, active means well fitted curve in the direction sought with a large enough effect; inconclusive means small, poorly fitted or top-dose-only effect, or another doubt; inactive means no such curve, though single readings can be large; an effect the other way counts as inactive or inconclusive. Unless noted, on the % scale 0 is the no-effect control and ±100 the full control effect.

`Cc1noc(C)c1S(=O)(=O)Nc1ccc2c(c1)CC(=O)N([C@H](C)CO)C[C@H](C)[C@H](CN(C)S(=O)(=O)c1ccc(F)cc1)O2` gave DT40 TDP1 no CPT inconclusive, IL-1B inflam inh -16.2, HT1080NT lethal 1.9%, ELG1 repair inh inconclusive, TDP1 cell CPT -62.2% and HT1080 IDH1KD tx 2.7%.
Screening CC(C)CC1C(=O)N(Cc2cn(CCC3OCCO3)nn2)CCS(=O)(=O)N1Cc1ccc(-c2ccc(F)cc2)cc1 (stereo not drawn) returned DT40 TDP1 no CPT 23.1µM*, IL-1B inflam inh -28.7, HT1080NT lethal inconclusive, TDP1 cell CPT inconclusive and HT1080 IDH1KD tx inconclusive.
For CCOc1ccc(C2=CSC3=NCCN23)cc1 the results were DT40 TDP1 no CPT -26.4%, IL-1B inflam inh -10.8, HT1080NT lethal 1.1%, ELG1 repair inh 8.2%, TDP1 cell CPT -13.3% and HT1080 IDH1KD tx 0.3%.
O=C(COC(=O)c1c2c(nc3ccccc13)/C(=C/c1ccco1)CC2)NC1CCCC1 was read as DT40 TDP1 no CPT inconclusive, IL-1B inflam inh -60.8*, HT1080NT lethal 2.1%, ELG1 repair inh inconclusive, TDP1 cell CPT 16.4µM* and HT1080 IDH1KD tx -12.8%.
Screening O=C1NC[C@H](Cc2ccccc2)N(C[C@@H]2CCCN2C[C@H](Cc2ccccc2)N2C[C@H](Cc3ccccc3)N(CC3CCCCC3)C(=O)C2=O)C1=O returned DT40 TDP1 no CPT 23.1µM*, IL-1B inflam inh -76.6*, HT1080NT lethal inconclusive, TDP1 cell CPT 16.4µM* and HT1080 IDH1KD tx inconclusive.
`Oc1ccc(Br)cc1/C=N/n1c(COc2ccccc2)n[nH]c1=S` gave DT40 TDP1 no CPT -4.9%, IL-1B inflam inh 12.1, HT1080NT lethal 0.8%, ELG1 repair inh 0.4%, TDP1 cell CPT -18.8% and HT1080 IDH1KD tx -5.0%.
Screening COc1cc(C)ccc1OCc1cc(C(=O)N(C)CCCN2CCOCC2)no1 returned DT40 TDP1 no CPT 2.8%, IL-1B inflam inh -19.3, HT1080NT lethal -1.6%, ELG1 repair inh inconclusive, TDP1 cell CPT 2.0% and HT1080 IDH1KD tx -1.2%.
For O=S(=O)(NCC(c1cccnc1)N1CCN(Cc2ccccc2)CC1)c1ccccc1 (stereo not drawn) the results were DT40 TDP1 no CPT inconclusive, IL-1B inflam inh -19.5, HT1080NT lethal -1.3%, ELG1 repair inh 0.2%, TDP1 cell CPT -30.0% and HT1080 IDH1KD tx 0.0%.
Screening COc1ccc(C2CC3(CC(C)(C)NC(=S)N3)Oc3cc(O)cc(C)c32)cc1 (stereo not drawn) returned DT40 TDP1 no CPT 8.2µM*, IL-1B inflam inh -0.8, HT1080NT lethal 5.8%, ELG1 repair inh -13.5%, TDP1 cell CPT 9.2µM* and HT1080 IDH1KD tx 4.3%.
Screening O=C(NC(=S)Nc1ccc(Cl)cc1)c1ccccc1 returned DT40 TDP1 no CPT 3.2%, IL-1B inflam inh -17.4, HT1080NT lethal inconclusive, ELG1 repair inh inconclusive, TDP1 cell CPT 13.8% and HT1080 IDH1KD tx 10.0%.
Screening COc1ccccc1CN1C2CCCC1CC(NC(=O)/C=C/c1ccccc1)C2 (stereo not drawn) returned DT40 TDP1 no CPT inconclusive, IL-1B inflam inh -76.6*, HT1080NT lethal -14.7%, ELG1 repair inh 16.9%, TDP1 cell CPT inconclusive and HT1080 IDH1KD tx -25.0%.
Screening O=C(/C(C=Nc1ccc(F)cc1)=C(/O)c1ccco1)C(F)(F)F returned DT40 TDP1 no CPT -18.8%, IL-1B inflam inh -9.1, HT1080NT lethal 0.7%, ELG1 repair inh inconclusive, TDP1 cell CPT -4.9% and HT1080 IDH1KD tx -11.9%.
COC(=O)C1=C(C)N(c2ccc(F)cc2)/C(=C/c2ccc(O)cc2)C1=O was read as DT40 TDP1 no CPT inconclusive, IL-1B inflam inh -21.7, HT1080NT lethal 0.1%, ELG1 repair inh -7.8%, TDP1 cell CPT 2.4% and HT1080 IDH1KD tx -0.9%.
Screening CC(=O)c1ccc(NC(=O)CSc2nnc(-c3ccoc3C)n2Cc2ccccc2)cc1 returned DT40 TDP1 no CPT -26.7%, IL-1B inflam inh -66.7*, HT1080NT lethal -4.5%, ELG1 repair inh -21.1%, TDP1 cell CPT inconclusive and HT1080 IDH1KD tx -1.7%.
